Source: PubChem (The Scripps Research Institute Molecular Screening Center)
Rows were chosen to be rich in hits. Some 3.5% of all compounds tested hit in one or more screens of this group.
GPR151 activ = activates the human receptor GPR151 | activation, % at 11.2 µM | PathHunter beta-arrestin GPR151 cells, luminescence | AID 1508602 | Q8TDV0 | 650,000 compounds, 1% hits; in the data active = activation above about 4.9%
MITF primary = blocks human microphthalmia-associated transcription factor; O75030; AlphaScreen MITF homodimerization, bead proximity signal; inhibition, % at 2.6 µM; 650,000 compounds, 0.91% hits; AID 1259374; in the data active = inhibition above about 50%
FBW7 activator = human FBW7 E3 ligase activation, primary screen; AID 1259310; AlphaScreen FBW7–phospho-cyclin E peptide binding, activator screen; normalized activity (activation), % at 26.1 µM; 650,000 compounds, 0.13% hits; in the data active = normalized activity above about 1.9%;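 note: purified mutant Fbw7 with reduced substrate affinity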
Target sequence (Q969H0 whole entry, looked up): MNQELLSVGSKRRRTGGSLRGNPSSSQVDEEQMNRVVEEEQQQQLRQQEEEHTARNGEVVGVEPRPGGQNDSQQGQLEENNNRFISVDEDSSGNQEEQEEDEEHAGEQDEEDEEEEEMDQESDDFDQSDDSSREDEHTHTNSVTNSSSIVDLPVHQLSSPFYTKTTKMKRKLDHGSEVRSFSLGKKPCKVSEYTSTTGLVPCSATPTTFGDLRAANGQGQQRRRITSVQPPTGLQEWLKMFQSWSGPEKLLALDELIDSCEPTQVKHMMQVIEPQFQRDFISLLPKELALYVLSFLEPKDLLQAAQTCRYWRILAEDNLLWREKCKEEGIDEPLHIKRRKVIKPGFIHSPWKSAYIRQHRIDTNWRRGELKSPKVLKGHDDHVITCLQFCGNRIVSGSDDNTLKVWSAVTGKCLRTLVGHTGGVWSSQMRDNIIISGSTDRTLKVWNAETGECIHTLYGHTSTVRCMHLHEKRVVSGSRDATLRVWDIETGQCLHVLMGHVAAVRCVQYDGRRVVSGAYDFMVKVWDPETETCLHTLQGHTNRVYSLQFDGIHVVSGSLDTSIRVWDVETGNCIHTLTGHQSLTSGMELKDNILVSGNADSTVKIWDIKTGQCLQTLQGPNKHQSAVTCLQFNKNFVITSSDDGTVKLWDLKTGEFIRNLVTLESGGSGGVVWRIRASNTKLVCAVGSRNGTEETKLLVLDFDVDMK
TEAD-YAP inh = TEAD-YAP interaction inhibition | HEK-TIYL cells, TEAD-Gal4/YAP UAS-luciferase luminescence | inhibition, % at 9.12 µM | 640,000 compounds, 1.4% hits | AID 1259422; in the data active = inhibition above about 32%
GPR151 conf act = confirmation of human GPR151 activators; activation, % at 11.2 µM; GPR151 PathHunter beta-arrestin cells, luminescence, 90 min; % of EA-reagent control over plate median; 6,700 tested, under 10 active; shares compounds with GPR151 activ;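 active = mean percent activation across replicates above the confirmation screen cutoff of 4.91%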
GPR119 ag = activates human GPR119 in a GPR151 counter-screen; AID 1508611; 6,700 compounds, 0.3% hits; shares compounds with GPR151 activ; activation, % at 11.2 µM; GPR119 PathHunter beta-arrestin cells, luminescence, 90 min; 0 = compound-well median, 100 = enzyme-acceptor control;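 active = mean percent activation in the counterscreen above 29.09%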;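 note: counterscreen on off-target GPR119 to flag nonselective hits from the GPR151 activator screen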
Hits are given with their value; - = inactive; . = not tested or not shown.

SMILES	GPR151 activ	MITF primary	FBW7 activator	TEAD-YAP inh	GPR151 conf act	GPR119 ag
COc1ccc(CN2CCN(CCCc3ccccc3)C(CCO)C2)c(OC)c1 (stereo unspecified)	5.0	-	-	-	-	-
COC(=O)Nc1ccc(SCC(=O)c2ccccc2)cc1	-	-	-	-	.	.
COc1cc(OC)c(NC(=O)Nc2noc3c2COc2ccccc2-3)cc1Cl	5.2	-	-	-	-	-
COc1ccc(CCNS(=O)(=O)c2ccc3c(c2)OCCN3C)cc1OC	5.2	-	-	-	-	-
COc1nc(NCCCN2CCCC2=O)nc(-c2ccc(C(N)=O)cc2)n1	8.5	-	-	-	-	-
Cc1csc(CN(C)C(=O)CC2C(=O)NCCN2CC2CCCCC2)n1 (stereo unspecified)	5.3	-	-	-	-	-
C=C(C)CN1CCN(c2c(Cl)cccc2NC(=O)c2ccc(Br)o2)CC1	-	-	-	-	.	.
CN(c1ccc(F)cc1)S(=O)(=O)c1ccc2[nH]cc(C(=O)NCC3CCCO3)c(=O)c2c1 (stereo unspecified)	5.4	-	-	-	-	-
COc1ccc(CCn2c(O)c(C3=c4ccccc4=NC3=O)sc2=S)cc1	-	-	-	-	.	.
C=CCOC(=O)C1=C(C)N2CCSC2=C(C#N)C1c1ccco1 (stereo unspecified)	5.1	-	-	-	-	-
COc1cc(OC)cc(C2=N/C(=C\c3cc(OC)c(OC)cc3OC)C(=O)O2)c1	-	-	-	-	.	.
COc1cccc2cc3c(=O)n(-c4ccccc4)nc-3oc12	10.4	-	-	-	-	-
COc1cccc(NC(=O)CN(C)CC(=O)Nc2ccccc2-c2ccccc2)c1	5.7	-	-	-	-	-
CCc1c(C)sc(NC(=O)c2cc(OC)c(OC)c(OC)c2)c1C(N)=O	-	-	-	-	.	.
COc1nc(NCCCN2CCCC2=O)nc(-c2ccc(C(=O)N3CCN(C)CC3)cc2)n1	-	-	-	-	.	.
Cn1cnc(-c2ccc3cnc(Nc4ccc(-n5cnc(N6CCOCC6)n5)cc4)nc3c2)n1	-	-	-	-	.	.
CCOC(=O)C1CCN(c2c(N3CCN(c4cccc(Cl)c4)CC3)c(=O)c2=O)CC1	5.2	-	-	-	-	-
CCN(CC)c1ccc(/C=N/n2cnnc2)c(O)c1	10	-	-	-	-	-
COc1ccc(NC(=O)Cn2c(=O)oc3cc(S(=O)(=O)N4CCCC4)ccc32)cc1	5.0	-	-	-	-	-
O=C(O)c1cc([N+](=O)[O-])[nH]n1	-	-	-	-	.	.
O=C(Cn1c(N2CCCCC2)nc2ccccc21)c1ccccc1	-	-	-	-	.	.
COc1ccc(-c2nc3n(n2)C(c2cc(OC)ccc2OC)C(C(N)=O)=C(C)N3)cc1 (stereo unspecified)	-	-	-	-	.	.
O=c1oc2ccc3ccccc3c2cc1-c1csc(Nc2ccc(Oc3ccc4ccccc4c3Cl)c(Cl)c2)n1	-	-	-	-	.	.
CCOC(=O)c1c(NC(NC(=O)c2ccco2)(C(=O)OC)C(F)(F)F)sc(-c2ccccc2)c1C (stereo unspecified)	-	-	-	-	.	.
Cc1ccc(-c2nc3cc(N)ccc3o2)cc1Cl	-	-	-	-	.	.
SMILES	GPR151 activ	MITF primary	FBW7 activator	TEAD-YAP inh	GPR151 conf act	GPR119 ag
Cc1cc(C)n2nc(C(=O)N/N=C/c3ccccc3)nc2n1	10	-	-	-	-	-
COc1cccc(N2CC(C(=O)Oc3ccc4ccccc4c3)CC2=O)c1 (stereo unspecified)	7.3	-	-	-	-	-
C1=C(c2nc3ccc(-c4ccncc4)cc3[nH]2)CCOc2ccccc21	10.0	-	-	-	-	-
O=C(O)c1ccc(NC(=O)C2CC(=O)N(Cc3ccc4c(c3)OCO4)C(=Nc3cccc(C(F)(F)F)c3)S2)cc1 (stereo unspecified)	-	-	-	-	.	.
Cc1ccc(Cn2nnc3c(=O)n(Cc4ccc(Br)cc4)cnc32)cc1	-	-	-	-	.	.
CCCOc1ccc(NC(=O)CC2C(=O)N(c3ccc(Cl)cc3)C(=S)N2Cc2ccncc2)cc1 (stereo unspecified)	6.3	-	-	-	-	-
COc1ccc(C(=O)Nc2nc3ccccc3n2C)cc1	-	-	-	-	.	.
CC(=O)c1ccc(NC(=O)COc2ccc(Br)cc2)cc1	-	-	-	-	.	.
CC(C)(C)OC(=O)NCC(=O)NC(Cc1ccc(OCc2ccccc2)cc1)C(N)=O (stereo unspecified)	5.1	-	-	-	-	-
COc1cccc(C2c3c(oc4ccccc4c3=O)C(=O)N2CCO)c1 (stereo unspecified)	8.0	-	-	-	-	-
COc1ccc(-n2nc3c(c2NC(=O)c2c(F)cccc2F)CS(=O)(=O)C3)cc1	7.1	-	-	-	-	-
O=C(CSc1ncc(-c2cccc(Br)c2)o1)Nc1ccc(F)cc1F	9.3	-	-	-	-	-
Cc1cc(/C=C2/C(=N)N3C=CSC3=NC2=O)c(C)n1-c1ccc(Cl)cc1	-	-	-	-	.	.
CCC(=O)N1CCN(c2ccc(NC(=O)c3ccco3)cc2)CC1	5.4	-	-	-	-	-
CC(=O)Nc1ccc(/C=N/NC(=S)NC2CCCCC2)cc1	-	-	-	-	.	.
Cc1cc(C(=O)Nc2cccc(NC(=O)c3ccccc3)c2)ccc1[N+](=O)[O-]	6.3	-	-	-	-	-
O=C(CCSc1ccccc1)Nc1nc(-c2ccccn2)cs1	-	-	-	-	.	.
Cc1ccc2nc(NC(=O)c3ccc([N+](=O)[O-])cc3)sc2c1	-	-	-	-	.	.
COc1cccc(OC)c1C(=O)Nc1nc2ccc3sc(C)nc3c2s1	-	-	-	-	.	.
COc1ccccc1Cn1c(=S)[nH]c2cc(C(=O)N3CCCCC3)ccc2c1=O	-	-	-	-	.	.
O=C(c1nc2ccccn2c1CNCC1CCN(CCO)CC1)N1CCCC1	-	-	-	-	.	.
CC1(C)[C@H]2CC=C(CN3CCC(n4nccc4NC(=O)CCOc4ccccc4)CC3)[C@@H]1C2	5.3	-	-	-	-	-
Cc1ccccc1CSc1nn2c(=O)c(C)nnc2s1	6.8	-	-	-	-	-
O=C(CSc1nc2c(sc(=S)n2-c2ccccc2)c(=O)n1-c1ccccc1)NC1CCCCC1	-	-	-	-	.	.
CCOC(=O)c1nn(CCO)c2c1CN(Cc1cccc(Cl)c1)CC2	10	-	-	-	-	-
SMILES	GPR151 activ	MITF primary	FBW7 activator	TEAD-YAP inh	GPR151 conf act	GPR119 ag
COCc1c(C(=O)N/N=C\c2ccc(O)cc2O)nnn1-c1nonc1N	-	-	-	-	.	.
CS(=O)(=O)N1CCc2nc(-c3ccccn3)nc(N3CCCCCC3)c2C1	-	-	-	-	.	.
O=C(NCCCN1CCCC1=O)c1cnc(NCCCN2CCCC2=O)s1	-	-	-	-	.	.
COc1ccc(-c2cc(=O)oc3cc(O)c(Cl)cc23)cc1	-	-	-	-	.	.
COc1cc2cc(C#N)c(SCC(=O)NCc3ccccc3)nc2cc1OC	-	-	-	-	.	.
COc1ccccc1-c1cnc2ccc(NCc3ccc(S(N)(=O)=O)cc3)nn12	9.4	-	-	-	-	-
CCCC(=O)NC(c1ccco1)c1c(O)ccc2ccccc12 (stereo unspecified)	-	-	-	-	.	.
Cc1cc(=O)oc2cc(OCC(=O)Nc3ccc(-c4nnc5n4CCCCC5)cc3)ccc12	-	-	-	-	.	.
O=C(NCCO)C(=O)NCC(c1cccs1)S(=O)(=O)c1ccccc1 (stereo unspecified)	4.9	-	-	-	-	-
